In PubChem BioAssay (Tox21):
Several values for one entry are separate records, joined by “and”; a condition that tells them apart may be missing. Identical values can stand only once. Results filed as inconclusive are left out. The source holds several records for some structures; these can differ, active in one and inactive in another. Activity calls are given as the source filed them. Unless noted, the call rests on the fitted dose curve; in most records, active means well fitted curve in the direction sought with a large enough effect in the repeat runs; inconclusive means weak or mixed curves; inactive means no such curve, though single readings can be large; an effect the other way counts as inactive or inconclusive.

Key:
[1] = A CellTox Green Cytotoxicity Assay to monitor cytotoxicity in HepG2 cells - 0 hour (AID 1224882); further: nearly all actives have a fitted effect of over 35% in size
Summary of the method: (§1)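 Read-out is fluorescence of a cyanine dye excluded from live cells that stains DNA of dead HepG2 cells, with signal proportional to cytotoxicity. Plates were read at 0, 8, 16, 24, 32 and 40 h after compound addition.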

[2] = A CellTox Green Cytotoxicity Assay to monitor cytotoxicity in HepG2 cells - 32 hour (AID 1224883); further: nearly all actives have a fitted effect of over 50% in size; further: potency means the concentration at half of the fitted maximal effect
Summary of the method: as §1

[3] = A CellTox Green Cytotoxicity Assay to monitor cytotoxicity in HEK293 cells - 8 hour (AID 1224884); further: nearly all actives have a fitted effect of over 35% in size; further: potency means the concentration at half of the fitted maximal effect
Summary of the method: (§2)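 Nonlytic real-time cytotoxicity: HEK293 + CellTox Green reagent plated, 5 h preincubation, pintool compound addition (23 nL in DMSO), 37 C for 40 h, fluorescence measured at successive time points.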

[4] = qHTS RealTime-Glo MT Cell Viability Assay in HepG2 cells - 16 hour (AID 1224885); further: nearly all actives have a fitted effect of over 50% in size
Summary of the method: (§3)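 Compound treatment began 5 h after plating HepG2 cells (600/well) with NanoLuc luciferase and prosubstrate. Plates stayed at 37 C for 40 h; luminescence was captured at six time points, 0 h through 40 h.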

[5] = qHTS RealTime-Glo MT Cell Viability Assay in HEK293 cells - 24 hour (AID 1224886); further: nearly all actives have a fitted effect of over 50% in size; further: potency means the concentration at half of the fitted maximal effect
Summary of the method: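 Quantitative high-throughput screen of the Tox21 10K library in HEK293: cells and RealTime-Glo reagents plated together, compound added at 5 h, luminescence monitored through 40 h at 37 C.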

[6] = qHTS RealTime-Glo MT Cell Viability Assay in HEK293 cells - 8 hour (AID 1224887); further: nearly all actives have a fitted effect of over 50% in size; further: potency means the concentration at half of the fitted maximal effect
Summary of the method: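 Cells were seeded together with NanoLuc luciferase and a prosubstrate that viable cells reduce to a luciferase substrate. After a 5 h incubation at 37 C/5% CO2, compounds were added and luminescence was measured repeatedly during 40 h of treatment.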

[7] = A CellTox Green Cytotoxicity Assay to monitor cytotoxicity in HEK293 cells - 16 hour (AID 1224888); further: nearly all actives have a fitted effect of over 35% in size; further: potency means the concentration at half of the fitted maximal effect
Summary of the method: as §2

[8] = qHTS RealTime-Glo MT Cell Viability Assay in HepG2 cells - 0 hour (AID 1224889); further: nearly all actives have a fitted effect of over 50% in size
Summary of the method: as §3

[9] = A CellTox Green Cytotoxicity Assay to monitor cytotoxicity in HepG2 cells - 8 hour (AID 1224890); further: nearly all actives have a fitted effect of over 45% in size; further: potency means the concentration at half of the fitted maximal effect
Summary of the method: as §1

[10] = qHTS assay to identify small molecule antagonists of the estrogen receptor alpha (ER-alpha) signaling pathway using the BG1 cell line in the presence of 0.1 nM 17-beta-estradiol - cell viability counter screen (AID 1259241); further: nearly all actives have a fitted effect of over 40% in size
Summary of the method: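 VM7Luc4E2, 4,000 cells/well, phenol red-free medium + 10% charcoal-stripped FBS; 24 hr plating; cpd + 0.1 nM E2 final, 22 hr 37C/5% CO2; CellTiter-Fluor 30 min, fluorescence.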

[11] = qHTS assay to identify small molecule antagonists of the androgen receptor (AR) signaling pathway using the MDA cell line in the presence of 0.5 nM R1881 - cell viability counter screen (AID 1259242); further: nearly all actives have a fitted effect of over 45% in size
Summary of the method: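 Counter screen for cytotoxicity run in the same wells as the AR antagonist reporter screen: MDA-kb2 cells were treated 16 hr with test compounds and 0.5 nM R1881, then live-cell protease activity was measured by fluorescence.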

[12] = target: Estrogen receptor (Homo sapiens) (UniProt P03372); experiment: qHTS assay to identify small molecule antagonists of the estrogen receptor alpha (ER-alpha) signaling pathway using the BG1 cell line in the presence of 0.1 nM 17-beta-estradiol (AID 1259244); further: nearly all actives have a fitted effect of over 50% in size; further: potency means the concentration at half of the fitted maximal effect
Estrogen receptor (Homo sapiens), sequence (P03372 whole entry, looked up): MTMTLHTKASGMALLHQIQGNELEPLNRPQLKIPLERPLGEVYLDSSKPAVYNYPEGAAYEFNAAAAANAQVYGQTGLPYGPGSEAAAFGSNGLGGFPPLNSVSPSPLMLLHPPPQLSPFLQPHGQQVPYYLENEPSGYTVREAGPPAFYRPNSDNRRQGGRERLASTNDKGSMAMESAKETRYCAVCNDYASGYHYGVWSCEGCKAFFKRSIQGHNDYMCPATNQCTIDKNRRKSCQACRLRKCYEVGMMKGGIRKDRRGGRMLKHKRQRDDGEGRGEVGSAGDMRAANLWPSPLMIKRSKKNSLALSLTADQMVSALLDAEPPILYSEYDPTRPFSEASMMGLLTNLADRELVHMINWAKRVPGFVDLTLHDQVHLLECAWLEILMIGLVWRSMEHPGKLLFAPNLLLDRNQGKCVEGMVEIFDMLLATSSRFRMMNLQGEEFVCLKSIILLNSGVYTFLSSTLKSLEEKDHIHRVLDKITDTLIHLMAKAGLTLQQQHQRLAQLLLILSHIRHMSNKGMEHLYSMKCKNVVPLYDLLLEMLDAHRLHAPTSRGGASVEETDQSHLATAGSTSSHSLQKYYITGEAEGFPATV
Summary of the method: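 Cells: VM7Luc4E2, endogenous ER-alpha, 4x ERE-luc stable. Pre-culture 5 d, phenol red-free, charcoal-stripped FBS. Plated 24 h, compound + E2 0.1 nM final, 22 h 37C/5% CO2. Readout ONE-Glo luminescence.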

[13] = qHTS assay to identify small molecule HDAC inhibitors - cell viability counter screen (AID 1259365)
Summary of the method: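 Luminescence from CellTiter-Glo, developed 30min at room temperature, reports viability of wild-type HCT-116 cells treated 2hr with compounds at 37 C and 5% CO2 after overnight plating.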

[14] = qHTS assay to identify small molecule agonists of the sonic hedgehog signaling (Shh) pathway - cell viability counter screen (AID 1259366); further: nearly all actives have a fitted effect of over 50% in size; further: potency means the concentration at half of the fitted maximal effect
Summary of the method: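 Cytotoxicity counter screen run in the same wells as the Shh reporter assay. NIH/3T3 cells carrying a Gli1 response element–driven luciferase were treated with DMSO-dissolved compounds for 24hr, and live-cell protease activity was measured with CellTiter-Fluor.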

[15] = qHTS assay to identify small molecule antagonists of the sonic hedgehog signaling (Shh) pathway - cell viability counter screen (AID 1259367); further: nearly all actives have a fitted effect of over 55% in size
Summary of the method: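 NIH/3T3-derived Gli1-Luc reporter cells (2,000 per well) rested 4 hr at 37 C, then received DMSO compounds plus conditioned medium. After 23 hr of treatment, CellTiter-Fluor was added for 1 hr at 37C and fluorescence read.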

[16] = qHTS assay to identify small molecule agonists of the sonic hedgehog signaling (Shh) pathway (AID 1259368; calls by dose curve;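 further: NIH/3T3-derived 3T3Gli1-Luc cells carrying a stable Gli1-driven firefly luciferase reporter; series mostly up to about 92 µM; nearly all actives have a fitted effect of over 15% in size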)
Summary of the method: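 3T3Gli1-Luc (NIH/3T3 clone, stable Gli1-Luc); 4 hr pre-incubation, then cpd in DMSO 24 hr, 37 C/5% CO2; luciferase reagent 30 min RT; luminescence.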

[17] = qHTS assay to identify small molecule antagonists of the sonic hedgehog signaling (Shh) pathway (AID 1259369; calls by dose curve; further: nearly all actives have a fitted effect of over 45% in size; further: potency means the concentration at half of the fitted maximal effect)
Summary of the method: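 3T3Gli1-Luc, conditioned-medium-stimulated, 24hr cpd, 37C/5% CO2; Gli1-driven firefly Luc luminescence after 30min RT with luciferase reagent. Cells plated 4hr before cpd.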

[18] = qHTS assay to identify small molecule HDAC inhibitors (AID 1259364); further: top concentration of the series differs between compounds; nearly all actives have a fitted effect of over 45% in size
Summary of the method: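 Luminescence from a cell-permeant luminogenic class I/II HDAC substrate reports endogenous deacetylase activity in intact HCT-116 cells treated with compounds for 2 h.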

[19] = target: Androgen receptor (Homo sapiens) (UniProt P10275); experiment: qHTS assay to identify small molecule antagonists of the androgen receptor (AR) signaling pathway using the MDA cell line in the presence of 0.5 nM R1881 (AID 1259243); further: nearly all actives have a fitted effect of over 50% in size
Androgen receptor (Homo sapiens), sequence (P10275 whole entry, looked up): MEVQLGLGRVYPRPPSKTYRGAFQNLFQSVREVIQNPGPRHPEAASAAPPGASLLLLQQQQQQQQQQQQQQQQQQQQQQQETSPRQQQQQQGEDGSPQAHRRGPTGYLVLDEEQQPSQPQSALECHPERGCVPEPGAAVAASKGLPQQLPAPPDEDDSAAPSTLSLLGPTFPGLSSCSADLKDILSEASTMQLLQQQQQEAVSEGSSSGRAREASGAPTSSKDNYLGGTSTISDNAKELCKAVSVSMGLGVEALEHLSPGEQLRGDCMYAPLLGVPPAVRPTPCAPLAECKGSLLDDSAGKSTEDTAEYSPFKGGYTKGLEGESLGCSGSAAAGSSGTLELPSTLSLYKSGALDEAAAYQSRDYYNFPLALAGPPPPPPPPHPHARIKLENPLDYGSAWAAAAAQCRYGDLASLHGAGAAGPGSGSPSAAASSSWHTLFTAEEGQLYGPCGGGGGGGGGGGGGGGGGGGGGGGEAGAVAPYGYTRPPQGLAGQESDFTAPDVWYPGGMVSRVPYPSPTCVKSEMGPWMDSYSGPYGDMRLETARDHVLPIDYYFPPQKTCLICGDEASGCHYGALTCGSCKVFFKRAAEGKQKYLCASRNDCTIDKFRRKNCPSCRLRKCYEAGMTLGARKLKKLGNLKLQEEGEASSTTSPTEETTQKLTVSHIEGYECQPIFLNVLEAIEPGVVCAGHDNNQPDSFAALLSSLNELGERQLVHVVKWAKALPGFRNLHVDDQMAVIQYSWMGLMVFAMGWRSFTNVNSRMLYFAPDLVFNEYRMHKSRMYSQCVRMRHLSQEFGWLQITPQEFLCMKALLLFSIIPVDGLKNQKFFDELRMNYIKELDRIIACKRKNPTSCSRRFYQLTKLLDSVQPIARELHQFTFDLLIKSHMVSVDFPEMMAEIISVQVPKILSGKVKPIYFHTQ
Summary of the method: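 Luciferase luminescence is the read-out: compounds are tested for suppressing 0.5 nM R1881-driven MMTV reporter activity in MDA-kb2 cells after 16 hr at 37C.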

[20] = qHTS assay to identify small molecule phospholipidosis (PLD) inducers (AID 1259344; active means well fitted curve in the direction sought with a large enough effect; an effect the other way counts as inactive or inconclusive)
Summary of the method: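 HepG2 cells on collagen I, attached 4 h at 37 C, were co-treated with compound and LipidTOX Red dye for 24 h at 37 C, then fixed with paraformaldehyde plus Hoechst 33342 and imaged by high-content microscopy for phospholipid accumulation.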

Measured: Potency

Nc1ccc2ccccc2c1
inactive: [1] | [2] | [3] | [4] | [5] | [6] | [7] | [8] | [9] | [10] | [11] | [12] | [13] | [14] | [15] | [16] | [17]

N#CCCCCC#N
inactive: [1] | [2] | [3] | [4] | [5] | [6] | [7] | [8] | [9] | [10] | [11] | [18] | [13] | [14] | [15] | [16] | [17]

CCOP(=S)(OCC)OP(=S)(OCC)OCC
inactive: [1] | [2] | [3] | [4] | [5] | [6] | [7] | [8] | [9] | [10] | [11] | [19] | [18] | [13] | [14] | [15] | [16] | [17]

C=CC(Cl)CCl (stereo unspecified)
inactive: [1] | [2] | [3] | [4] | [5] | [6] | [7] | [8] | [9] | [10] | [11] | [19] | [13] | [14] | [15] | [16] | [17]

CN(C)c1ccccc1
inactive: [1] | [2] | [3] | [4] | [5] | [6] | [7] | [8] | [9] | [10] | [11] | [18] | [13] | [14] | [15] | [16] | [17]

CC(C)(c1ccccc1)c1ccc(O)cc1
inactive: [1] | [4] | [8] | [10] | [11] | [13] | [16]
active: [2] 48.6 µM and 24.5 µM | [3] 8.64 µM and 49 µM | [5] 43.3 µM and 24.5 µM | [6] 48.6 µM and 34.7 µM | [7] 24.3 µM and 43.6 µM | [12] 61.1 µM | [14] 60.6 µM | [17] 27.1 µM and 30.6 µM
inactive and 43.6 µM (active): [9]

ClC(Cl)(Cl)Br
inactive: [1] | [2] | [3] | [4] | [5] | [6] | [7] | [8] | [9] | [10] | [11] | [18] | [13] | [14] | [15] | [16] | [17]

ClCc1ccccn1
inactive: [1] | [2] | [3] | [4] | [5] | [6] | [7] | [8] | [9] | [10] | [11] | [12] | [18] | [13] | [14] | [15] | [16] | [17]

CC(C)=CC1C(C(=O)OCc2cccc(Oc3ccccc3)c2)C1(C)C (stereo unspecified)
inactive: [1] | [2] | [3] | [4] | [5] | [6] | [7] | [8] | [9] | [10] | [11] | [12] | [20] | [13] | [14] | [15] | [16] | [17]

O=C(O)CF
inactive and 19.5 µM (active): [2]
inactive: [1] | [3] | [4] | [5] | [6] | [7] | [8] | [9] | [10] | [11] | [12] | [13] | [14] | [15] | [16] | [17]

CCC1(c2ccc(N)cc2)CCC(=O)NC1=O (stereo unspecified)
inactive: [1] | [2] | [3] | [4] | [5] | [6] | [7] | [8] | [9] | [10] | [11] | [19] | [12] | [20] | [13] | [14] | [15] | [16] | [17]

C[N+](C)(C)CC(=O)O
inactive: [1] | [2] | [3] | [4] | [5] | [6] | [7] | [8] | [9] | [10] | [11] | [12] | [20] | [13] | [14] | [15] | [16] | [17]

ClC(Cl)=C(Cl)C(Cl)=C(Cl)Cl
inactive: [1] | [2] | [3] | [4] | [5] | [6] | [7] | [8] | [10] | [11] | [12] | [18] | [13] | [14] | [15] | [16] | [17]
